Screens from PubChem.
Sampled rows, rich in hits. Any-hit rate of the full collection: about 7.4%.
SNCA expr inhib: reduces expression of the alpha-synuclein gene; HEK-293 SNCA-luciferase knock-in, luminescence, 24 h; Potency, µM (titrated, usually from 57.2 µM), for inactives: at the top dose activity change, negative = inhibition, hits mostly inhibitors; hit rate 0.17% among 140,000;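 also: plate controls were DMSO cells for no effect and cell-free wells for full effect; nearly all actives have a fitted effect of over 45% in size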
NPR1 antag: blocks ANP-stimulated signaling of human Npr1 receptor; P16066; HEK293 hNpr1 GloSensor cGMP, ANP-stimulated luminescence; Potency, µM (doses to about 46.3 µM), for the others: at the top dose activity change, negative = inhibition, actives largely listed as inhibitors; hit rate 1.6% among 76,000; calls by dose curve; also: % is scaled to controls: 0 for no effect and ±100 for the full control effect; nearly all actives have a fitted effect of over 60% in size
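HEK293 cells stably expressing human Npr1 and cGMP GloSensor pGS-40F, loaded 2 h with 2% GloSensor reagent, given compound 30 min at room temperature. Luminescence read before and 20 min after 0.1 nM hNppA.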
HEK293 viab: reduces viability of HEK-293 SNCA reporter cells; HEK-293-SNCA-luc viability, GF-AFC fluorescence, 24 h; Potency, µM (titrated, usually from 57.1 µM), for the others: at the top dose activity change, negative = cytotoxicity, hits mostly cytotoxic; hit rate 0.12% among 150,000; AID 1671193;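 also: 0% = DMSO-treated cells and -100% = medium-only wells without cells; nearly all actives have a fitted effect of over 30% in size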
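HEK-293-SNCA-luc cells (1500/well) plated 24 h, then exposed 24 h to a dilution series; GF-AFC added 30 min at 37C, fluorescence 405/540 nm; normalised to medium-only and DMSO wells, Hill fit.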
Luciferase inh: inhibitors of firefly (Photinus pyralis) luciferase; P08659; purified P. pyralis luciferase, luminescence, biochemical; Potency, µM (highest dose often 115 µM), usual class: inhibitors; hit rate 2.5% among 76,000; also: % is scaled to controls: 0 for no effect and ±100 for the full control effect; nearly all actives have a fitted effect of over 65% in size
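Luminescence read by CCD imaging after purified firefly luciferase (10nM final) was added to substrate buffer holding 10uM D-luciferin and 10uM ATP, pH 7.5, pre-dosed with compound.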
NIH3T3 tox: NIH 3T3 cell cytotoxicity; NIH 3T3 viability, CellTiter-Glo ATP luminescence, 48-72 h; Potency, µM (highest dose often 96.7 µM), without a hit: at the top dose activity change, negative = cytotoxicity, most hits filed as inhibitors; hit rate 4.3% among 94,000; AID 1345082; also: % is scaled to controls: 0 for no effect and ±100 for the full control effect; nearly all actives have a fitted effect of over 55% in size
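First NIH 3T3 cells are plated at 400 cells/well; next compound is pinned in; then plates incubate 48 or 72 hr at 37 °C; finally CellTiter-Glo is added and luminescence read after 10 min.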
HEK293 tox: kills HEK 293 cells. hit rate 6.6% among 94,000. Potency, µM (series often up to 115 µM), inactives show top-dose activity change, negative = cytotoxicity, usual class: inhibitors. AID 1345083. HEK 293 viability, ATP luminescence (CellTiter-Glo), 48-72 h; also: % is scaled to controls: 0 for no effect and ±100 for the full control effect; nearly all actives have a fitted effect of over 60% in size
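Viability of HEK 293 cells, plated at 250 cells/well, was judged by cellular ATP after compound treatment for 48 or 72 hr. Luminescence was imaged 10 min after CellTiter-Glo addition at room temperature.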
Npr1 antag conf: hNpr1 antagonism, confirmation assay; shares compounds with NPR1 antag; Potency, µM (doses to about 57.6 µM), without a hit: at the top dose activity change, negative = inhibition, most hits filed as inhibitors; hit rate 76% among 1,400; HEK293 hNpr1 cGMP GloSensor luminescence, ANP-stimulated; AID 1347044; calls by dose curve; also: nearly all actives have a fitted effect of over 70% in size
Npr2 selectivity: selectivity test of Npr1 antagonists against human Npr2 | shares compounds with NPR1 antag | HEK293 hNpr2 GloSensor cGMP luminescence, CNP-stimulated | Potency, µM (titrated, usually from 57.6 µM), without a hit: top-dose activity change, negative = inhibition, usual class: inhibitors | hit rate 67% among 1,400 | AID 1347046; calls by dose curve; also: nearly all actives have a fitted effect of over 70% in size
FLuc counter: inhibits firefly luciferase, false Npr1 antagonist flag | shares compounds with NPR1 antag | purified FLuc enzyme, luminescence, Km substrate | Potency, µM (doses to about 57.6 µM), without a hit: at the highest dose activity change, negative = inhibition, most hits filed as inhibitors | hit rate 0.7% among 1,400 | AID 1347047; also: 0% is about no effect
GloSensor ctrl: counter-screen for Npr1 antagonists: GloSensor control cell line | hit rate 69% among 1,400 | HEK293 GloSensor cGMP, SNP-stimulated, luminescence | shares compounds with NPR1 antag | Potency, µM (top dose mostly 57.6 µM), for the others: top-dose activity change, negative = inhibition, usual class: inhibitors; calls by dose curve; also: % is scaled to controls: 0 for no effect and ±100 for the full control effect; nearly all actives have a fitted effect of over 70% in size
Active calls of the source: *; i = inactive; ? = inconclusive; nt = no result given; [ ] = dose if it differs, or a comment. Unless noted, calls follow the shape of the dose curve; as a rule, active = well fitted curve in the direction sought with a large enough effect; inconclusive = small, poorly fitted or top-dose-only effect, or another doubt; inactive = no such curve, though single readings can be large; an effect the other way counts as inactive or inconclusive. Potency is read from the fitted curve at half-maximal effect.

SMILES | SNCA expr inhib | NPR1 antag | HEK293 viab | Luciferase inh | NIH3T3 tox | HEK293 tox | Npr1 antag conf | Npr2 selectivity | FLuc counter | GloSensor ctrl
O=C1CN(Cc2cccc(Cl)c2)CCN1c1ccc(Cl)nn1 | -2%[87.6 µM] | 12%[70.6 µM] | 4%[87.6 µM] | i | ? | -10%[172 µM] | nt | nt | nt | nt
COc1ccc(-c2cnc3n[nH]c(-c4ccc5c(c4)OCO5)c3n2)cc1 | -27%[87.6 µM] | 8%[70.6 µM] | 11%[87.6 µM] | i | ? | ? | nt | nt | nt | nt
CCOc1ccc(CN2CCN(c3nc4ccccc4o3)CC2CCO)cc1 (stereo not given) | 5% | 14µM* | -20% | i | -17% | 35µM* | 22µM* | 24µM* | -2% | 22µM*
Cc1nc(C2CC(O)C2)cc(N2CCN(c3nc4ccccc4s3)CC2)n1 (stereo not given) | ? | 7.1µM* | ? | i | ? | ? | 9.7µM* | 11µM* | 1% | 8.6µM*
O=C1NC2(CCN(C(=O)c3ccccn3)CC2)COc2ccccc21 | 1%[87.6 µM] | ? | 4%[87.6 µM] | i | 3%[138 µM] | -15%[172 µM] | ? | 25µM* | -14%[86.2 µM] | 12%[86.2 µM]
Cc1ccc(-n2nc(C)c([C@H]3C=C[C@@H](OC(=O)N[C@H](C)c4ccccc4)C3)c2C)cc1Cl | 49% | -19% | -7% | i | ? | ? | nt | nt | nt | nt
Cc1nn2c(c1-c1cccnc1N1CCOCC1)N(CC1CCOCC1)CCC2 | ? | ? | -18%[87.6 µM] | i | 35µM* | ? | ? | ? | 5%[86.2 µM] | ?
Cc1cc(=O)n(CC(=O)NCCCc2ccccc2)c(N2CCc3ccccc3C2)n1 | ? | ? | -3% | i | ? | 45µM* | ? | ? | 0% | -24%
COc1ccc(CN(C)Cc2cccc(C(F)(F)F)c2)cc1 | 25%[87.6 µM] | nt | 0%[87.6 µM] | nt | -9%[138 µM] | ? | nt | nt | nt | nt
O=C(CC1CCCC1)N1CCC(Cc2nc(-c3ccc(F)cc3)no2)CC1 | ? | 2.2µM* | ? | i | ? | ? | 2.2µM* | 3.1µM* | 3% | 3.1µM*
Cc1nn2c(c1-c1ccccc1Oc1ccccc1)N(Cc1cccc(C#N)c1)CCC2 | ? | 3.2µM* | ? | i | 8.9µM* | 8.9µM* | 2.2µM* | 4.4µM* | -3%[86.2 µM] | 1.8µM*
Cc1ccccc1C(=O)NCCNC(=O)c1ccc(-c2cccc(C(F)(F)F)c2)cc1 | nt | nt | nt | nt | -22% | ? | nt | nt | nt | nt
CC(C)c1ccc(CC(=O)N2CCCc3ncc(C(=O)Nc4cccc(Cl)c4)cc32)cc1 | ? | 11µM* | ? | i | ? | 25µM* | 15µM* | 17µM* | 0% | 22µM*
CNC(=O)CNC(=O)c1cccc(-c2ccc(SC)cc2)c1 | 38%[87.6 µM] | nt | -1%[87.6 µM] | nt | ? | ? | nt | nt | nt | nt
O=C(NC1CCCCC1)c1ccc2nnc(CC3CC3)n2c1 | 26%[87.6 µM] | nt | -6%[87.6 µM] | nt | -25%[138 µM] | -14%[172 µM] | nt | nt | nt | nt
O=C(c1ccc(F)c(Cl)c1)N1CCN(C(=O)c2nnn3c2COC(c2ccccc2)C3)CC1 (stereo not given) | -19% | 13µM* | -12% | i | ? | ? | 22µM* | 24µM* | 1% | 22µM*
CN(C)C(=O)N1CCC(C(=O)N2CCC3(CC2)CC(=O)Nc2ccccc2O3)CC1 | -8% | nt | -1% | nt | 2% | -1% | nt | nt | nt | nt
CNC(=O)N1CCCC(c2nc(CCOCC3CCCC3)no2)C1 (stereo not given) | 48% | ? | 10% | i | -29% | ? | ? | ? | -1% | ?
O=C1NC2(CCN(Cc3ccc(OC(F)(F)F)cc3)C2)OCc2ccccc21 (stereo not given) | -22% | ? | 4% | i | -18% | 79µM* | 22µM* | 22µM* | 2% | 17µM*
COc1ccc(CN2C(=O)[C@@H]3C[C@@H](CN3Cc3cccs3)Oc3ccccc32)cc1 | ? | ? | ? | i | ? | 79µM* | ? | ? | -20%[86.2 µM] | 0%[86.2 µM]
O=C(NCc1nnc2ccc(-c3ccc(Cl)cc3)nn12)c1cc(F)ccc1F | -10% | 5% | -7% | i | -21% | -23% | nt | nt | nt | nt
O=C(NCc1cccnc1)c1ccc2nnc(-c3cccc(C(F)(F)F)c3)n2c1 | -16% | nt | -8% | nt | ? | -17% | nt | nt | nt | nt
CCc1ccc(C(=O)N2CCN(C(=O)c3nnn4c3COC(c3ccc(C)cc3)C4)CC2)cc1 (stereo not given) | -6% | ? | 6% | i | -17% | ? | 19µM* | 19µM* | -1% | 19µM*
O=C1CC2(CCN(Cc3cccc(OCc4ccccc4Cl)c3)CC2)CN1 | 98% | 9% | -1% | ? | ? | ? | nt | nt | nt | nt
COc1ccc(-c2cc(-c3cn[nH]c3)c3cncn3c2)cn1 | ? | -3%[70.6 µM] | -9%[87.6 µM] | i | ? | ? | nt | nt | nt | nt
COCC(=O)NC[C@@H]1C=C(C)[C@H](Cc2nc3ccccc3[nH]2)C[C@H]1C(C)C | ? | -22%[70.6 µM] | ? | i | ? | ? | nt | nt | nt | nt
O=C(c1cc(F)ccc1F)N1CCC(n2cc(-c3nc(-c4ccccc4)no3)nn2)CC1 | 63% | -30% | 7% | i | ? | ? | nt | nt | nt | nt
